HCT116 bCat-KO = primary screen for growth suppressors in beta-catenin knockout HCT116 cells (colon tumor, human). HCT116 beta-catenin knockout viability, CellTiter-Glo, 60 h; hits give low values. viability, % at 10 µM. actives 1.5% (n = 140,000);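 active = viability at or under a set limit, the compound median less 4 SD, cut at about 6% in these data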
hDAT+cocaine = changed hDAT dopamine uptake under cocaine IC80, either direction, primary screen, cocaine antagonist project, cell-based, LLC-PK1 hDAT, [14C]-dopamine uptake, MLSMR | Sodium-dependent dopamine transporter (Homo sapiens), Q01959 | B-score at 10 µM | actives 1.3% (n = 110,000) | LLC-PK1 hDAT cells, [14C]-dopamine uptake with cocaine IC80; actives deviate in either direction;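 active = Z score or B-score, a plate-position-corrected score, falls beyond the plate's 99.7% confidence bounds, in either direction; inactive = both scores lie inside the 99.7% bounds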
Target sequence (Q01959 whole entry, looked up): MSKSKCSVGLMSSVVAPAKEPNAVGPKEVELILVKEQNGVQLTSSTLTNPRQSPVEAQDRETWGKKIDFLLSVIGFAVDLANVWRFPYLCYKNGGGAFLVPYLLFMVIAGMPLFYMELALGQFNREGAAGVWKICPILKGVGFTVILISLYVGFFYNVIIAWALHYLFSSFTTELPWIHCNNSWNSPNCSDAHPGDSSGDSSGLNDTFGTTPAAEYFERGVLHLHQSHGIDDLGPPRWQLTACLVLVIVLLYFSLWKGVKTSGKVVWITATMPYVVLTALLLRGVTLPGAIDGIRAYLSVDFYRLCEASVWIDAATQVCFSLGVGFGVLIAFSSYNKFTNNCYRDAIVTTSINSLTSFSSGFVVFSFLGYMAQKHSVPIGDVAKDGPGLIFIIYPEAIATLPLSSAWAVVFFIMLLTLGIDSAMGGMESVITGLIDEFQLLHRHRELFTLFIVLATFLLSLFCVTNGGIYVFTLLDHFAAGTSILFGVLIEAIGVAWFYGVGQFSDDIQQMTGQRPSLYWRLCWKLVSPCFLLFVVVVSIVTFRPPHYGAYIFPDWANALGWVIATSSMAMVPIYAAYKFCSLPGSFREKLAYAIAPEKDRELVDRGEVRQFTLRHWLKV
WT yeast gro inh = growth inhibition of WT strain, primary screen, mitochondrial fusion inhibitor project, WT and mutant strains, chemical genetic; mitochondrial fusion phenotypic screen; inhibition, % at 10 µM; actives 2.1% (n = 190,000); in the data active = inhibition above about 58%; tested in S. cerevisiae
HCT116 PTEN-null = growth suppression of PTEN-null HCT116, primary screen, cell-based, CellTiter-Glo | HCT116 PTEN-null viability, 60 h; hits give low values | viability, % at 10 µM | actives 1.2% (n = 140,000);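 active = viability at or below a set limit, 4 SD under the median of all tested compounds, cut at about 3.7% in these data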;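 note: PTEN knockout HCT116 line with beta catenin targeted HCT116 as companion control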
A number is an active result; – = inactive; · = no result given. An excerpt weighted towards active compounds, which were near 3.6% of everything screened.

SMILES	HCT116 bCat-KO	hDAT+cocaine	WT yeast gro inh	HCT116 PTEN-null
O=C(CCCCCN1C(=O)c2ccccc2C1=O)Nc1ccc(S(=O)(=O)N2CCCCC2)cc1	–	–	67.8	–
CCSc1ncc(/C=N/Nc2ccccc2)n1C	–	–	71	–
COc1ccc(NC(=O)[C@@H](NC(=O)c2ccccc2F)C(C)C)cc1S(=O)(=O)N1CCOCC1	·	·	–	·
COCCOC(=O)c1c(C)nc(SCC(=O)Nc2cccc3ccccc23)c(C#N)c1-c1ccco1	–	-8.2	–	–
CCN(CC)CCNc1nc2cc(OC)c(OC)cc2c2nc(-c3ccccc3)nn12	1.7	–	–	1.2
CCOC(=O)c1sc(NC(=S)NC(=O)c2ccccc2)c(C(=O)OCC)c1C	–	·	–	–
COc1ccc2oc(=O)c(C(=O)N3CCN(c4ccccc4)CC3)cc2c1	–	3.4	–	–
CC1C/C(=C/c2ccncc2)C(=O)/C(=C/c2ccncc2)C1 (centres undefined)	·	·	76.9	·
CCc1nnc(NC(=O)c2ccc(Cl)c(S(=O)(=O)N3CCc4ccccc4C3)c2)s1	–	·	–	–
CCOC(=O)N1CCN(C(=O)c2oc3ccc(S(=O)(=O)N4CCCCCC4)cc3c2C)CC1	–	-8.1	–	–
COCCNC(=O)C1CC(=O)N(c2ccc(F)c(Cl)c2)C1 (centres undefined)	·	–	–	·
O=C1CC(c2ccco2)Cc2nc(Nc3nc(-c4ccccc4)c4ccccc4n3)ncc21 (centres undefined)	3.4	·	–	3.5
CCOc1cc(CN2CCN(C(=O)c3ccco3)CC2)ccc1OC	–	–	–	–
c1ccc(CN2CCN(c3ncnc4c3[nH]c3ccccc34)CC2)cc1	3.9	–	–	–
CCOc1cc(/C=N/NC(=O)CCCC(=O)NC2CCCCC2)ccc1O	–	·	–	–
Cc1cc2nc(SCCN3CCCC3)[nH]c2cc1C	–	-7.77	–	–
COc1ccc(-c2cc(C(F)(F)F)nc(S(=O)(=O)CCCC(=O)Nc3cc(C)on3)n2)cc1OC	·	·	–	·
COc1cc(NC(=S)NCCC(c2ccccc2)c2ccccc2)cc(OC)c1	–	·	66	–
COc1ccc(C(C(=O)NC2CCCCC2)N(C(=O)c2ccccn2)c2cccnc2)cc1 (centres undefined)	·	·	–	·
Cc1nc(NC(=O)C(C)Oc2cccc(Cl)c2)sc1C(=O)N(C)C (centres undefined)	–	·	–	–
C(=N\N(c1ccccc1)c1ccccc1)/c1ccc(N2CCOCC2)s1	–	·	–	–
CCC[C@@H]1CCCO[C@@](C(=O)NCc2ccccn2)(C(F)(F)F)C1	·	–	·	·
COC(=O)C1(NC(=O)NC23CC4CC(CC(C4)C2)C3)CCCCC1	·	·	–	·
COc1ccc(OC)c(CCNC(=O)Cn2sc3nc(C)cc(C)c3c2=O)c1	1.9	–	–	1.9
CCOC(=O)C(=Nc1ccc(Cl)cc1)NO	–	·	–	–
SMILES	HCT116 bCat-KO	hDAT+cocaine	WT yeast gro inh	HCT116 PTEN-null
CC(OC(=O)c1ccccc1Nc1ccc(SC(F)F)cc1)C(N)=O (centres undefined)	–	·	81	–
c1ccc(-c2nnc(CN3CCN(c4ccccc4)CC3)o2)cc1	·	–	–	·
CC(C)(C)c1nc(NC(=O)Nc2ccccc2)sc1Br	·	·	59.2	·
C=CCNC(=S)N/N=C(\C)c1cc(OC)c(OC)c(OC)c1	–	·	–	–
COC(=O)Nc1ccc(S(=O)(=O)N(C)C)cc1	–	-2.81	–	–
COc1ccc(NC(=S)NC2CCCCC2)c(OC)c1	·	·	–	·
O=c1/c(=C/c2ccc([N+](=O)[O-])cc2)sc2n1CCCN=2	2.1	–	–	–
C=C(C)Cn1c(SCC#N)nc2ccccc2c1=O	–	-2.87	–	–
CCOc1ccc(N(C(=O)C2CCCO2)C2C=CS(=O)(=O)C2)cc1 (centres undefined)	·	·	–	·
CCN(CC)S(=O)(=O)c1ccc(OC)c(NC(=O)C(Cc2ccccc2)N2C(=O)c3ccccc3C2=O)c1 (centres undefined)	–	·	–	–
S=C(Nc1ccccc1Oc1ccccc1)NC1CCCC1	·	·	68.2	·
COc1cccc(-c2cc(C(F)(F)F)nc(-n3cncn3)n2)c1	–	3.31	–	–
COc1ccc([N+](=O)[O-])cc1NC(=O)Cc1ccc(Cl)cc1	–	·	–	–
Cc1ccc(C)c(C(=O)COC(=O)c2ccccc2N2C(=O)C3C4CCC(C4)C3C2=O)c1 (centres undefined)	–	–	–	–
COc1ccc(C(=O)N/N=C(\c2ccccc2)c2ccccn2)cc1	4.6	·	68	–
Cc1cccc(OCCSCc2nc3ccccc3[nH]2)c1	–	–	–	–
O=C(Nc1ccccc1)c1cc(-c2ccccc2Cl)no1	–	–	–	–
Cc1cc(Nc2ccccc2)nn1C(=O)c1ccccc1	1.5	–	–	1.2
O=c1c(Cl)cc(Cl)nn1-c1ccccc1	4.1	·	–	2.7
CN(C)S(=O)(=O)c1ccc2nc(NC(=O)c3cccnc3)sc2c1	–	–	–	–
COc1ccccc1NC(=O)c1cc2ccccc2o/c1=N\O	4.5	–	–	2.7
COc1ccc(-c2cc(C(F)(F)F)n3nc(C(=O)N(C)Cc4ccccc4)cc3n2)cc1OC	·	·	–	·
CCCn1c(/C=N/Nc2nc3ccccc3[nH]2)nc2ccccc21	3.6	·	58	3.0
O=C(Nc1ccccc1N1CCN(c2ccccc2)CC1)c1ccccc1F	·	·	–	·
N=c1n(CC(=O)c2ccc([N+](=O)[O-])cc2)c2ccccc2n1Cc1ccc(Cl)cc1	1.3	·	–	1.6
SMILES	HCT116 bCat-KO	hDAT+cocaine	WT yeast gro inh	HCT116 PTEN-null
COc1ccc(C(=O)CSc2nc3[nH]ncc3c(=O)[nH]2)cc1	·	·	–	·
NC(=O)CNC(=O)[C@@H]1CC2(CC(c3cccc(Br)c3)=NO2)CN1C(=O)c1ccc(Br)cc1 (some centres undefined)	–	2.2	–	–
CCOC(=O)N1CCN(C(=S)NC(=O)c2ccc(F)cc2)CC1	·	·	–	·
CC1CN(C(=O)Nc2ccc3snnc3c2)c2ccccc21 (centres undefined)	–	2.6	–	–
CCN(CC)c1ccc(/C=N/NC(=S)NCc2ccco2)cc1	–	·	67	–
CC(C)CCn1c(=O)c2ccccc2c2ccccc2c1=O	–	–	59	–
Cc1cccc(CSc2ncnc3nc[nH]c23)c1	–	–	–	–
Cc1ccc2nc(-c3ccc(NC(=S)NC(=O)C(C)C)cc3)sc2c1	–	–	–	–
Cn1nc(OC(=O)Nc2ccc(Cl)cc2)cc1C(F)(F)F	–	-2.91	–	–
CCCCCCCn1c2c(c(=N)c3ccccc31)CCC2	·	·	81.3	·
Nc1cc2nc[nH]c2cc1N	·	·	–	·
Cc1cc(C(C)(C)C)ccc1OCCn1ccnc1	–	–	72	–
Cc1cc(C)nc(NC(=O)c2ccc(Cl)cc2Cl)n1	·	·	–	·

Screening results deposited in PubChem by several laboratories.
